Ten molecules from PubChem BioAssay (NCATS) can be followed below.

A short description of experiment [1]: qHTS profiling of the MIPE4 collection as inhibitors of Plasmodium falciparum (DD2) proliferation (Rep 2) (AID 743346; call rule not given here). Particulars: P. falciparum Dd2 in erythrocytes, SYBR Green DNA, 72 h; at 28.5 µM unless noted. Summed up:
(§1)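 Erythrocytes infected with P. falciparum (0.3% parasitemia, 2.5% hematocrit) incubated with compounds 72 h at 37 C, 5% CO2. Lysis with saponin/Triton buffer containing SYBR Green I, overnight at room temperature in the dark; DNA fluorescence (485/535 nm) normalised to 0.29 uM artemisinin and DMSO.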
A general note: qHTS replaces the single test concentration by a dilution series.

The nature of experiment [2]: qHTS profiling of the MIPE4 collection as inhibitors of Plasmodium falciparum (HB3) proliferation (AID 743347; call rule not given here;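 also: plate controls were DMSO vehicle wells for no effect and artemisinin wells for full effect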). The settings on record: P. falciparum HB3 in erythrocytes, SYBR Green DNA, 72 h; at 28.5 µM unless noted. In short, it runs like this:
as §1

The nature of experiment [3]: High-throughput drug toxicity screening in the BPDCN cell line Gen2.2 (AID 1224824; call rule not given here;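 also: cells exposed to compounds for 48 h before reading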). Particulars: Gen2.2 BPDCN cells; at 45.8 µM (top of the series) unless noted. In short, it runs like this:
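Readout is ATP luminescence from Gen2.2 cells after two days of drug exposure in serum-containing medium at 37 °C. Values express percent activity, with vehicle defining full signal and 9.2 uM bortezomib defining zero.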

The nature of experiment [4]: High-throughput drug toxicity screening in the BPDCN cell line Cal-1 (AID 1224825; call rule not given here). Particulars: Cal-1 BPDCN cell viability, qHTS; at 45.8 µM (top of the series) unless noted. Summed up: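 Exponentially growing Cal-1 cells, 500 per well in phenol red-free RPMI with 10% FBS, were exposed to compounds for 48 h at 37 °C, 5% CO2. Viability was read by CellTiter-Glo luminescence and normalised to DMSO (100%) and 9.2 uM bortezomib (0%).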

Experiment [5] in a line: qHTS assay for measurement of the activity of small molecule inhibitors on Zika virus induced Caspase-3 activity in human iPSC derived neural progenitor cells (hNPCs) (AID 1224857). Also: % of control where 0% means no effect; nearly all actives have a fitted effect of over 65% in size. Summed up:
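Cells were plated at 350 per well and grown 16 to 20 hours. Compound pretreatment lasted one hour, after which ZIKV (2 FFU/cell) was added for 6 hours. Percent inhibition was normalized between uninfected and infected controls.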

Experiment [6] in a line: qHTS assay for measurement of the activity of small molecule inhibitors on Zika virus induced Caspase-3 activity in human astrocytoma cells (AID 1224859).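 Also: plate controls were ZIKV-infected untreated cells for no effect and uninfected cells for full effect.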 In short, it runs like this: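 Percent inhibition of virus-induced caspase-3/7 signal is calculated against uninfected and ZIKV-infected control cells. Cells are SNB-19, infected at 2 FFU/cell for 6 h after 1 h compound exposure.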

Experiment [7] in a line: qHTS Screen of the MIPE 4.0 Collection Against Ewings Sarcoma (TC71) (AID 1259253). Also: nearly all actives have a fitted effect of over 40% in size. Also: potency is read from the fitted curve at half-maximal effect. Summed up: (§2)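 Here, cells in 5% FBS RPMI were exposed for two days (48 h) to compound dilutions added four hours after plating. ATP-based CellTiter-Glo luminescence measured viability, normalized to vehicle and no-cell blanks.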
A short description of experiment [8]: qHTS Screen of the MIPE 4.0 Collection Against Ewings Sarcoma (EW8) (AID 1259255). Also: nearly all actives have a fitted effect of over 35% in size. Also: potency is read from the fitted curve at half-maximal effect.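 As to viability: 100% = DMSO-treated cells and 0% = medium-only wells without cells.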 Summed up: as §2
The nature of experiment [9]: qHTS Screen of the MIPE 4.0 Collection Against Ewings Sarcoma (TC32) (AID 1259256). Also: nearly all actives have a fitted effect of over 45% in size. Also: potency is read from the fitted curve at half-maximal effect. In short, it runs like this:
as §2

Experiment [10] can be described thus: qHTS Screen of the MIPE 4.0 Collection Against Ewings Sarcoma (RDES) (AID 1259252). Also: nearly all actives have a fitted effect of over 35% in size. Also: potency is read from the fitted curve at half-maximal effect. In short, it runs like this: as §2

Inconclusive results are not listed. The source made the active and inactive calls. Unless noted, calls follow the shape of the dose curve; as a rule, active = well fitted inhibition curve with a large enough effect; inconclusive = small, poorly fitted or top-dose-only effect; inactive = no such curve, though single readings can be large or run the other way.

Turning to `COc1cc2c(cc1O)CCC1C2CC[C@@]2(C)C1CC[C@@H]2O` (some centres undefined), in experiment [1], the parasite growth, % of control (lower = inhibition) came to 67%. In addition, the growth, % of control in [2] was found to be 59.7%. Also, in experiment [3], the cell viability, % of control (lower = more cytotoxic) was 95.2%. Moreover, the viability (% of control) in experiment [4] was found to be 10.9%. The Potency entry in experiment [5] and in experiment [6] was “inactive” throughout. The Potency was 2.64 µM (active) in [7], 3.32 µM (active) in experiment [8] and 2.64 µM (active) in experiment [9].
In turn, `CC(O)(C#Cc1ccc2c(c1)N(c1nc(N)ncc1Cl)CC2)c1nccs1` (centres undefined) had a parasite growth, % of control (lower = inhibition) in experiment [1] of 22.8%. The molecule also returned a growth, % of control in experiment [2] of 5.79%. Also, the cell viability, % of control (lower = more cytotoxic) in [3] came out at 279%. The viability (% of control) in [4] came out at 37.2%. In addition, the Potency result in experiment [5] and in experiment [6] was “inactive” each time. In addition, the Potency was 16.6 µM (active) in experiment [10] and 20.9 µM (active) in experiment [8].
In experiment [1], `CO[C@@H]1[C@@H](O)[C@H](O)[C@@H](n2c3c(Cl)cccc3c3c4c(c5c6cccc(Cl)c6[nH]c5c32)C(=O)NC4=O)O[C@@H]1CO` had a parasite growth, % of control (lower = inhibition) of 8.26%. Moreover, the growth, % of control in [2] amounted to 8.64%. For the same molecule, the cell viability, % of control (lower = more cytotoxic) in experiment [3] worked out at 12.9%. In addition, in experiment [4], the viability (% of control) came out at 5.01%. In addition, the Potency result in [5], in experiment [6] and in experiment [9] was “inactive” throughout. The Potency was 0.0935 µM (active) in experiment [7] and 0.105 µM (active) in experiment [8].
As to `C[C@H](CCC(=O)O)[C@H]1CC[C@H]2[C@@H]3[C@H](O)C[C@@H]4C[C@H](O)CC[C@]4(C)[C@@H]3CC[C@]12C`, the cell viability, % of control (lower = more cytotoxic) in experiment [3] was found to be 114%. Also, the viability (% of control) in experiment [4] was determined as 97.2%. Moreover, the Potency entry in experiment [5], in [6], in [7], in experiment [8] and in experiment [9] was “inactive” in each case.
Consider `Cc1ccc(O)c(C(CCN(C(C)C)C(C)C)c2ccccc2)c1` (centres undefined), for which the parasite growth, % of control (lower = inhibition) in experiment [1] was 10.4%. This molecule displayed a growth, % of control in experiment [2] of 19.1%. The cell viability, % of control (lower = more cytotoxic) in experiment [3] amounted to 239%. Besides, the viability (% of control) in experiment [4] is 103%. In addition, the Potency entry in experiment [5], in experiment [6], in [10], in experiment [8] and in experiment [9] was “inactive” each time.
`COc1cc(C[C@@H](CO)[C@H](CO)Cc2ccc(O)c(OC)c2)ccc1O` displayed a parasite growth, % of control (lower = inhibition) in experiment [1] of 80.4%. The molecule also registered a growth, % of control in [2] of 96.5%. In addition, the cell viability, % of control (lower = more cytotoxic) in experiment [3] came out at 55.1%. Moreover, the viability (% of control) in experiment [4] stood at 23.4%. In addition, the Potency result in experiment [5] and in experiment [6] was “inactive” in each case. The Potency was 0.372 µM (active) in experiment [7], 0.743 µM (active) in experiment [8] and 0.372 µM (active) in experiment [9].
Molecule `O=C(Nc1ccc(Oc2ccnc3[nH]ccc23)c(F)c1)c1cccn(-c2ccc(F)cc2)c1=O` came in with a parasite growth, % of control (lower = inhibition) in [1] of 29.2%. Moreover, the growth, % of control in [2] stood at 7.02%. Besides, the cell viability, % of control (lower = more cytotoxic) in [3] was determined as 83%. Besides, the viability (% of control) in experiment [4] was determined as 87.2%. For the same molecule, the Potency result in [5], in experiment [6], in experiment [10] and in [8] was “inactive” in each case.
In experiment [1], `CCCCCCCCc1ccc(CCC(N)(CO)CO)cc1` returned a parasite growth, % of control (lower = inhibition) of 24.2%. The molecule further yielded a growth, % of control in [2] of 4.09%. Further, the cell viability, % of control (lower = more cytotoxic) in experiment [3] turned out to be 4.54%. Moreover, the viability (% of control) in [4] was found to be 3.28%. Moreover, the Potency entry in experiment [5] and in experiment [6] was “inactive” in each case. The Potency in experiment [7] is 20.9 µM (active); in experiment [8], 20.9 µM (active); in [9], 18.7 µM (active).
`CCCCCCCN(CC)CCCC(O)c1ccc(NS(C)(=O)=O)cc1` (centres undefined) came in with a parasite growth, % of control (lower = inhibition) in [1] of 72%. In [2], the growth, % of control amounted to 54%. In addition, the cell viability, % of control (lower = more cytotoxic) in experiment [3] came out at 213%. The viability (% of control) in [4] amounted to 81.4%. Besides, the Potency entry in [5], in experiment [6], in experiment [7], in experiment [8] and in experiment [9] was “inactive” each time.
`C[N+](C)([O-])CCNc1ccc(NCC[N+](C)(C)[O-])c2c1C(=O)c1c(O)ccc(O)c1C2=O`: the cell viability, % of control (lower = more cytotoxic) in [3] is 105%. In addition, the viability (% of control) in [4] was found to be 19.7%. For the same molecule, the Potency result in experiment [5], in experiment [6] and in experiment [9] was “inactive” each time. In addition, the values for the Potency in experiment [7] and in experiment [8] were 16.6 µM (active) and 20.9 µM (active), respectively.
